# Results reported in PubChem BioAssay (NCI).
# Compounds without any hit were thinned out: in the full panel of roughly 79,000, 15% have a hit. Values without a mark were called inactive. Active and inactive are the calls of the source. Cut-off read from the data, not from the text of the source: active = growth inhibition above about 70%; inactive = the rest.
# Assays:
# [1] = NCI Yeast Anticancer Drug Screen. Data for the rad50 strain (AID 155);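 note: 0% = growth of vehicle-only cultures of the same strain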; details: S. cerevisiae rad50 strain growth inhibition, active compounds read high
# Method in brief: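 DNA repair mutant yeast, compound exposure, growth read-out; inhibition is taken relative to vehicle.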
# [2] = NCI Yeast Anticancer Drug Screen. Data for the mec2-1 strain (AID 157); details: S. cerevisiae mec2-1 strain, active compounds read high
# Method in brief: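 mec2-1 yeast strain, carrying an alteration in DNA damage repair or cell cycle control, was exposed to compounds; growth inhibition was measured relative to vehicle-treated controls.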
# [3] = NCI Yeast Anticancer Drug Screen. Data for the sgs1 mgt1 strain (AID 161);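 note: 0% = growth of cultures given vehicle only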; details: S. cerevisiae sgs1 mgt1 strain, active compounds read high
# Method in brief: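 Compounds are added to genetically altered yeast, and growth is compared with cultures given vehicle alone to give percent inhibition.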
# [4] = NCI Yeast Anticancer Drug Screen. Data for the cln2 rad14 strain (AID 165);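 note: 0% = growth equal to vehicle treated cultures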; details: S. cerevisiae cln2 rad14 strain, active compounds read high
# Method in brief: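 Yeast carrying cln2 and rad14 alterations (cell cycle control and DNA damage repair) were exposed to compounds. Growth inhibition was measured against vehicle-treated controls.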
# [5] = NCI Yeast Anticancer Drug Screen. Data for the bub3 strain (AID 167); details: S. cerevisiae bub3 mutant strain, active compounds read high
# Method in brief: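 In this screen, a yeast mutant lacking normal mitotic checkpoint function is challenged with compound. Relative growth versus vehicle gives the inhibition value.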
# [6] = NCI Yeast Anticancer Drug Screen. Data for the mlh1 rad18 strain (AID 175); details: S. cerevisiae mlh1 rad18 strain growth inhibition, active compounds read high
# Method in brief: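 Growth inhibition of the yeast strain was measured after compound exposure and expressed relative to vehicle-treated controls. The strain carries defined defects in DNA damage repair.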
# [7] = at 5.0 µM (retest, dose inferred, filed as 0.5)
# [8] = at 50.0 µM (retest, dose inferred, filed as 5.0)
SMILES,"growth inhibition [1, 7]","growth inhibition [1, 8]",growth inhibition ([1]; at 50.0 µM),"growth inhibition [2, 7]","growth inhibition [2, 8]",growth inhibition ([2]; at 50.0 µM),"growth inhibition [3, 7]","growth inhibition [3, 8]",growth inhibition ([3]; at 50.0 µM),"growth inhibition [4, 7]","growth inhibition [4, 8]",growth inhibition ([4]; at 50.0 µM),"growth inhibition [5, 7]","growth inhibition [5, 8]",growth inhibition ([5]; at 50.0 µM),"growth inhibition [6, 7]","growth inhibition [6, 8]",growth inhibition ([6]; at 50.0 µM)
O=S(O)O.O=S(O)O.[Co].[NH2-].[NH2-].[NH2-].[NH2-],7%,21%,-5.55%,-1%,7%,29.4%,20%,22%,2.5%,33%,16%,47.9%,12%,5%,-5.25%,3%,26%,16%
O=C1C=CC(=O)C(Cl)=C1,10%,96% (active),92.2% (active),3%,73% (active),96% (active),10%,98% (active),96.2% (active),6%,56%,91.4% (active),16%,97% (active),95% (active),5%,98% (active),95.5% (active)
Nc1nc(N)c(-c2ccc(Cl)c(Cl)c2)c(CCc2ccc(CNC(=O)c3cccc(S(=O)(=O)F)c3)cc2)n1,-3%,96% (active),62.7%,-1%,99% (active),59.2%,7%,99% (active),45.9%,-10%,97% (active),54.6%,-9%,98% (active),47.4%,30%,98% (active),54%
CCC1(O)C(=O)OCc2c1cc1n(c2=O)Cc2cc3cc4c(cc3nc2-1)OCO4 (configuration not stated),97% (active),92% (active),86.6% (active),98% (active),96% (active),86.3% (active),97% (active),96% (active),85.2% (active),90% (active),91% (active),73% (active),92% (active),89% (active),90% (active),93% (active),79% (active),92.7% (active)
C[C@]12CC[C@H](OC3OC(CO)C(O)C(O)C3O)C[C@H]1CC[C@@H]1[C@@H]2CC[C@]2(C)[C@@H](C3=CCOC3=O)CC[C@]12O (some centres not stated),7%,4%,-11.2%,6%,-2%,-6.9%,-17%,-2%,6.4%,-11%,-35%,13.1%,-22%,7%,-38.5%,6%,21%,49.6%
CN1CCN(c2ccc3nc(-c4ccc5nc(CCCc6ccc(N(CCCl)CCCl)cc6)[nH]c5c4)[nH]c3c2)CC1,98% (active),98% (active),90.5% (active),99% (active),99% (active),90.8% (active),100% (active),99% (active),92.2% (active),97% (active),99% (active),91% (active),99% (active),99% (active),91.7% (active),98% (active),98% (active),89.5% (active)
COC(C)(C)[CH]([Hg][Cl])n1ccccc1=O (configuration not stated),99% (active),99% (active),99.3% (active),99% (active),100% (active),99.4% (active),99% (active),99% (active),99.3% (active),98% (active),99% (active),99.2% (active),99% (active),99% (active),99.1% (active),98% (active),98% (active),99.3% (active)
O=[n+]1c2ccccc2n([O-])c2ccccc21.[Cl][Cu][Cl],90% (active),98% (active),99.1% (active),20%,99% (active),99% (active),36%,98% (active),99.2% (active),7%,97% (active),97.6% (active),-3%,98% (active),97.7% (active),57%,98% (active),99% (active)
[Hg][c]1ccccc1,99% (active),94% (active),99.5% (active),99% (active),100% (active),99.7% (active),100% (active),52%,99.5% (active),99% (active),27%,98.3% (active),100% (active),-2%,99.6% (active),99% (active),53%,99.3% (active)
S=C=NCCc1ccccc1,-12%,21%,72% (active),-13%,18%,48.4%,-5%,-8%,42.5%,2%,8%,28.1%,5%,20%,43.8%,-20%,15%,61.6%
CC(CCc1ccccc1)NC(C)C(O)c1ccc(O)cc1 (configuration not stated),1%,32%,49%,4%,55%,28.6%,23%,66%,52.2%,9%,42%,68.3%,9%,40%,64.8%,45%,71% (active),78.1% (active)
C[N+](C)(C)CC1Cc2ccccc2C1=O (configuration not stated),25%,98% (active),90% (active),20%,99% (active),93.2% (active),14%,99% (active),92% (active),10%,85% (active),90.5% (active),32%,99% (active),91.5% (active),26%,99% (active),92.5% (active)
O=P1(N2CCOCC2)OC(c2ccccc2)=CCN1c1ccccc1 (configuration not stated),3%,4%,-0.15%,-1%,-1%,47.1%,5%,81% (active),24.6%,-1%,-2%,39%,3%,25%,10.3%,-1%,3%,-3.45%
CN(CCCl)Cc1ccc(OCc2ccccc2)c(OCc2ccccc2)c1,2%,98% (active),99.7% (active),-20%,99% (active),99.6% (active),0%,99% (active),99.7% (active),8%,98% (active),98.1% (active),0%,99% (active),99.4% (active),3%,99% (active),99.6% (active)
O=c1ccc(N=Cc2ccc(N(CCCl)CCCl)cc2)ccc1O,94% (active),93% (active),96.2% (active),92% (active),97% (active),65.4%,97% (active),98% (active),92% (active),52%,89% (active),35.4%,95% (active),93% (active),93% (active),98% (active),98% (active),93.8% (active)
C[N+](C)(C)CC1CCCC1=O (configuration not stated),18%,70% (active),51.6%,16%,59%,21.3%,13%,58%,24.6%,11%,34%,19.2%,20%,70% (active),8.15%,21%,77% (active),22.6%
CCC(C)c1cnc(CC(C)C)c(=O)n1O (configuration not stated),87% (active),99% (active),91% (active),26%,99% (active),88.8% (active),75% (active),98% (active),90% (active),68%,98% (active),86.3% (active),59%,98% (active),90.7% (active),73% (active),99% (active),89.6% (active)
O=C(O)c1cc(Cc2ccc(O)c(C(=O)O)c2)ccc1O (tested in a mixture with another compound),92% (active),32%,42.6%,76% (active),4%,26.7%,40%,48%,85% (active),31%,41%,14.1%,33%,36%,72.7% (active),87% (active),36%,74.4% (active)
COCCOCCOC(=O)CBr,-2%,96% (active),86.1% (active),-7%,96% (active),82.5% (active),1%,97% (active),88.7% (active),1%,68%,40.7%,-3%,94% (active),77.8% (active),-3%,97% (active),92.2% (active)
